PubChem BioAssay (NCI)
This is part of a sample that, as a whole, favours compounds with a hit. Of some 79,000 tested, about 15% had one in any assay. Values without a mark were called inactive. Active and inactive are the calls of the source. No stated cut-off is given here; in the data, active means growth inhibition above about 70%; inactive means the rest. *1 amine or outer side, *2 acyl side, *3 side chain or, on linkers, in order; H or OH if unused. Where a SMILES comes first, the peptide text is derived from it. [ ]: non-standard residue; d: D form. X8 = C=CCC(O[*:1])C(=O)[*:2]; NMeV = CN[CH](C(=O)O)C(C)C; NMeA = CN[CH](C)C(=O)O; βAla = NCCC(=O)O

Columns and labels:
[1] = NCI Yeast Anticancer Drug Screen. Data for the rad50 strain (AID 155);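 further: 0% = growth of vehicle-only cultures of the same strain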; conditions: S. cerevisiae rad50 strain growth inhibition; at 50.0 µM; stronger effect = higher value
In short: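 Inhibition values express reduced yeast growth in compound-treated cultures relative to vehicle-treated controls.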

[2] = NCI Yeast Anticancer Drug Screen. Data for the mec2-1 strain (AID 157); conditions: S. cerevisiae mec2-1 strain, at 50.0 µM, stronger effect = higher value
In short: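 Growth inhibition is read against vehicle-treated controls after compound exposure of the mec2-1 yeast strain, which is defective in DNA damage repair or cell cycle control.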

[3] = NCI Yeast Anticancer Drug Screen. Data for the sgs1 mgt1 strain (AID 161);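 further: 0% = growth of cultures given vehicle only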; conditions: S. cerevisiae sgs1 mgt1 strain, at 50.0 µM, stronger effect = higher value
In short: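 This yeast growth screen uses a strain with defined DNA-repair lesions; compound-treated growth is compared with vehicle-treated growth.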

[4] = NCI Yeast Anticancer Drug Screen. Data for the cln2 rad14 strain (AID 165);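 further: 0% = growth equal to vehicle treated cultures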; conditions: S. cerevisiae cln2 rad14 strain, at 50.0 µM, stronger effect = higher value
In short: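 Growth inhibition, relative to vehicle-treated controls, is the read-out. The test organism is a yeast strain with defined genetic alterations, cln2 rad14.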

[5] = NCI Yeast Anticancer Drug Screen. Data for the bub3 strain (AID 167); conditions: S. cerevisiae bub3 mutant strain, at 50.0 µM, stronger effect = higher value
In short: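 Steps: expose the mutant yeast strain to compound; grow alongside vehicle-treated cultures; measure growth; express inhibition against the vehicle cultures.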

[6] = NCI Yeast Anticancer Drug Screen. Data for the mlh1 rad18 strain (AID 175); conditions: S. cerevisiae mlh1 rad18 strain growth inhibition; at 50.0 µM; stronger effect = higher value
In short: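 Cells of a genetically altered yeast strain, deficient in DNA damage repair, were treated with compound. Their growth was then compared with that of vehicle-treated cultures to give inhibition.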

Row | Compound | growth inhibition [1] | growth inhibition [2] | growth inhibition [3] | growth inhibition [4] | growth inhibition [5] | growth inhibition [6]
1 | O=C(O)C(O)c1ccc(Cl)c(Cl)c1 (centres undefined) | 29.4% | -24.3% | 7.2% | -13.3% | 15.8% | 11.1%
2 | CN(C)c1ccc(N=Cc2ccc(O)cc2)cc1 | 10.9% | 0.55% | -4.6% | 2% | 2.9% | 7%
3 | CCOc1nc2c(c(=O)n(C)c(=O)n2C)n1C | 26.9% | -7.55% | -6.25% | 8% | 7.65% | 20.9%
4 | C[n+]1ccc(/C=C/c2c[nH]c3ccccc23)cc1 | 6.25% | 10.8% | 3.6% | -1.75% | 5.1% | -8.3%
5 | C/C(=N\NC(=O)CC(=O)N(C(=O)c1ccccc1Cl)c1ccc(C)cc1)c1ccc(Cl)cc1 | -0.5% | -8.95% | -25.4% | -15.8% | -4.25% | -6.1%
6 | Nc1nnc(-c2ccc(-c3nnc(N)o3)cc2)o1 | -33.6% | -12.9% | -8.55% | -31.1% | 4.05% | -7.25%
7 | N/C(=N\O)c1c(Br)n(C2OC(CO)C(O)C2O)c2ncnc(N)c12 (centres undefined) | 12.1% | 11.7% | 4.7% | 10.8% | -2.05% | 1.75%
8 | O=S(=O)(O)C(O)c1ccccc1 (centres undefined) | 1.25% | -2.85% | -8.85% | -10.9% | -15.1% | -6.2%
9 | O=c1c2ccccc2c(=O)c2c1ccc1[nH]c3ccccc3sc12 | -7.15% | -1.75% | 7.6% | -20.1% | 6.2% | -6.6%
10 | O=[N+]([O-])c1ccc(CCn2cnc3c(N(CCO)CCO)ncnc32)cc1 | -7.85% | -0.9% | 3.6% | -54.3% | 6.95% | -14.3%
11 | CC[n+]1[b-](C(C)(C)C)n(/N=C/C(C)(C)C)[b-](C(C)(C)C)[n+]1CC | 0.7% | -13.2% | -19.9% | 20.4% | -11.2% | 4.95%
12 | Cc1cc(Cl)ccc1NC(=O)/C(=N\NC(C)(C)C)C(C#N)c1nc(-c2ccc([N+](=O)[O-])cc2)cs1 (centres undefined) | 23.8% | 8.95% | 3.85% | 25.7% | 4.25% | -10.8%
13 | Cn1c(=O)c2[nH]c(SCc3cccnc3)nc2n(C)c1=O | -4.35% | -11.1% | 6.85% | -44.9% | 4.7% | -10.6%
14 | C=CCc1nc2c([nH]1)c(=O)n(C)c(=O)n2C | 33.5% | -2.2% | 37.6% | 11.7% | -6.8% | 18.6%
15 | COCC12CC(CC1=O)C1C2ON2c3ccccc3C(=O)C12c1ccccc1 (centres undefined) | 50.9% | -8.25% | 36.8% | 37.8% | 26.9% | 18.6%
16 | C=CCC1OC(=O)CCNC(=O)C(C)N(C)C(=O)C(C(C)C)N(C)C(=O)C(C(C)CC)NC(=O)C2CCCN2C1=O (centres undefined) (cyclo([X8]PI[NMeV][NMeA][βAla]); configuration not given here) | 15.3% | 10.1% | 5.55% | 11.5% | 8.35% | 17.8%
17 | COc1ccc2c(c1)OC[C@@H]1c3cc(NS(=O)(=O)c4ccccc4)cc(OC)c3O[C@H]21 | 10.9% | 32.5% | 47.8% | 30.3% | 58.8% | 52.6%
18 | OCC1(F)CC1(c1ccccc1)c1ccccc1 (centres undefined) | 0.45% | -2.85% | 7.45% | 12.7% | -13.4% | -22.6%
19 | NCC(=O)NCC(=O)NCC(=O)NCC(=O)NCC(=O)NCC(=O)O | 26.1% | 16.4% | 0.4% | -38.6% | -3.5% | -3.65%
20 | COc1ccc(NC(C)=O)c(O)c1C | -0.6% | 2.15% | -17% | -25.4% | -3.7% | -12.7%

Row | Compound | growth inhibition [1] | growth inhibition [2] | growth inhibition [3] | growth inhibition [4] | growth inhibition [5] | growth inhibition [6]
21 | CC1(C(Cl)(Cl)Cl)C=C/C(=N\O)C(Cl)=C1 (centres undefined) | -2.3% | -10.7% | -1.9% | 4.95% | -8.9% | -7.75%
22 | C=C(CBr)CCCCC | 65.1% | 23.3% | 62.6% | 14.1% | 29.8% | 0.55%
23 | O=C(O)c1ccc(Cl)c2ncccc12 | 5.3% | 1.25% | -1.3% | -28.2% | -9.75% | 13.2%
24 | CC1(C(O)(c2ccccc2)c2ccccc2)CC1(c1ccccc1)c1ccccc1 (centres undefined) | -21.4% | -2.4% | -10.9% | -8.05% | 1.3% | -2.3%
25 | CCc1cc(CSc2ccc(Cl)cc2)ccc1N | 98.5% (active) | 99% (active) | 98.8% (active) | 97.2% (active) | 98% (active) | 98.2% (active)
26 | CCN(CC)CCOCC1CCCN2CCCCC12 (centres undefined) | -9.5% | -9.8% | -1.75% | 5.75% | 16.1% | -50.1%
27 | CC(C)CC(NC(=O)COc1cc(Cl)ccc1Cl)C(=O)O (centres undefined) | -4.3% | 19.2% | 6.3% | -18.6% | -3.25% | -40.4%
28 | NNC(=O)c1c[nH]c2ccccc2c1=O | 3.7% | 13.1% | 0.85% | -20.6% | 5.1% | 5.4%
29 | Brc1cccc(-c2nnc(-c3ccccc3)o2)c1 | -4.15% | -11.7% | -8.4% | -41.5% | -0.4% | -12.1%
30 | CC(=O)Nc1ccc(/C=N/NC(=O)c2ccc(O)cc2)cc1 | 1.7% | 9.55% | -2% | 4.15% | 2.35% | 0.9%
31 | Cc1ccc(-c2cc(O)c3nc4ccccc4n3c2)cc1 | -36.4% | -10.1% | -31.4% | -22.9% | -18.5% | -24.1%
32 | O=S(=O)(c1ccccc1)c1cccc2c1NCCC2 | 34.9% | -1.75% | 34.4% | 8.4% | 62.3% | 43.6%
33 | CSCSCC(CO)NC(=O)/C=C\c1ccccc1 (centres undefined) | -0.7% | -4.05% | 7.15% | -21.7% | 4% | 3.5%
34 | FC(F)Cc1ccccc1 | 3.55% | -0.75% | 11.1% | -7.15% | -1.5% | -6.6%
35 | O=C(CSCSCC(=O)Nc1ccc(C2=NCCN2)cc1)Nc1ccc(C2=NCCN2)cc1 | 35% | 18.4% | 36.6% | -6.1% | 17.9% | 19.9%
36 | Nc1ccc(C(=O)O)cc1[N+](=O)[O-] | -0.85% | -4.65% | -3.7% | -14.6% | 2.15% | -1.5%
37 | CNC(=O)CCC(NC(=O)OC(C)(C)C)C(=O)NC(Cc1ccc(NC(=O)CCCCC(C)=O)cc1)C(=O)NCC(=O)NC (centres undefined) | -18.3% | 13.9% | -0.25% | 9.8% | 3.75% | -2.1%
38 | O=C(c1ccccc1)C1Nc2ccccc2CO1 (centres undefined) | -5% | -13.3% | -13.5% | -23.4% | -1.6% | 28.9%
39 | CCCNC(=O)c1ccccc1O | 9.95% | 3.05% | 3.9% | 1.4% | 0.3% | 7.45%
